Test results from PubChem BioAssay.
Results with a measured potency or affinity are listed apart. Inconclusive results are not listed. Calls of active or inactive are those of the source. The rule behind the calls is not given here.

Assay: general cell-killing toxicity readout – plate reader, dry powder samples, cytotoxicity control for PAX8 inhibitor project, dose response (AID 743021)
Settings: cell line, non-specific cytotoxicity counter-screen; series mostly up to 35 µM; activity change, negative = cytotoxicity: at the top concentration

Row | Compound | activity change, negative = cytotoxicity
1 | O=C(NC12CC3CC(CC(C3)C1)C2)c1ccc([N+](=O)[O-])o1 | 10.3% (inactive)
2 | C[C@H](CO)N1C[C@H](C)[C@@H](CN(C)S(=O)(=O)c2ccc(Cl)cc2)OCCCC[C@H](C)Oc2ccc(NS(=O)(=O)c3ccc(Cl)cc3)cc2C1=O | -18.5% (inactive)
3 | CCCNC(=O)Nc1ccc2c(c1)OC[C@H](C)N(Cc1ccc(-c3ccccn3)cc1)C[C@@H](C)[C@@H](OC)CN(C)C2=O | -17.8% (inactive)
4 | Cn1c(CCN2CCCC2)nc2cc(NS(=O)(=O)c3ccccc3)ccc21 | -9.54% (inactive)
5 | C[C@H]1CN([C@@H](C)CO)C(=O)c2cc(NS(=O)(=O)c3ccccc3)ccc2O[C@@H]1CN(C)Cc1ccc(Oc2ccccc2)cc1 | 10.2% (inactive)
6 | CCOC(=O)Nc1ccc2c(c1)N(C(=O)CCN(CC)CC)c1ccccc1S2=O (stereo unspecified) | 57.4% (inactive)
7 | C[C@@H]1CN([C@@H](C)CO)C(=O)Cc2cc(NC(=O)CCC(F)(F)F)ccc2O[C@H]1CN(C)Cc1ccc(-c2ccccc2)cc1 | -4.09% (inactive)
8 | C[C@@H]1CN([C@H](C)CO)C(=O)Cc2cc(NC(=O)Nc3ccc(F)cc3)ccc2O[C@H]1CN(C)Cc1ccc(Cl)c(Cl)c1 | 11% (inactive)
9 | C[C@@H]1CCCCO[C@@H](CN(C)Cc2ccc(C(F)(F)F)cc2)[C@@H](C)CN([C@@H](C)CO)C(=O)c2cc(NS(=O)(=O)c3ccccc3)ccc2O1 | 15.2% (inactive)
10 | CC(=O)[C@@]1(O)Cc2c(O)c3c(c(O)c2[C@H](O[C@H]2C[C@H](N)[C@H](O)[C@H](C)O2)C1)C(=O)c1ccccc1C3=O | 15.8% (inactive)
11 | COc1ccc(C2=NNC(=Nc3cc(S(=O)(=O)N(C)C)ccc3C)SC2)c(OC)c1 | 9.24% (inactive)
